# Compounds with a hit are over-represented: about 3.6% of the library has one in this group of screens.
# HSP90 refold inh = inhibitors of HSP90 luciferase refolding in rabbit reticulocyte lysate | 290,000 tested, 0.91% active | AID 1789 | luciferase refolding luminescence, 3 h | inhibition, % at 5.6 µM;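 active = inhibition above the screen-wide mean plus 3 SD, computed separately per campaign, cut at about 16% in these data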;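 also: inhibitors lower the luminescence because luciferase stays unfolded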
# KKLEB tox = CF airway cell cytotoxicity counter-screen; KKLEB CF airway cells viability, ATPlite luminescence, overnight; hits give low values; cells stimulated with P. aeruginosa culture filtrate; activity change (cytotoxicity), % at 5 µM; 360,000 tested, 0.36% active;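 active = corrected activity change at or below -50% at 5 µM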
# Peg3 promoter = reduces Peg3 promoter-driven luciferase expression in HeLa | AID 588405 | 360,000 tested, 1.7% active | inhibition, % at 20 µM | HeLa PEG-Prom luciferase reporter, luminescence, overnight;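 active = inhibition of at least 50% at 20 µM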
# LGR2 antag = Drosophila LGR2 receptor signaling inhibition. HEK293 LGR2, CRE-luciferase, bursicon-stimulated, 4 h. inhibition, % at 9.99 µM. 380,000 tested, 0.35% active. AID 720647;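 active = drop in luminescence signal, shown as inhibition above about 50% in the replicate tests, limit read from the data, passing the limit was not always enough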;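 also: agonist challenge used bursicon conditioned medium at about half maximal strength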
# Mdm2-MdmX inh = inhibitors of human Mdm2/MdmX interaction; O15151+Q00987; 330,000 tested, 3% active; inhibition, % at 8 µM; SaOS-2 split-luciferase Mdm2/MdmX complementation, luminescence;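 active = inhibition of at least 50% at 8 µM in the primary screen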
# CF NFkB block = cystic fibrosis NF-kB activation inhibition; KKLEB NF-kB-GFP reporter, PAF-induced, GFP fluorescence overnight; inhibition, % at 5 µM; 360,000 tested, 0.86% active; AID 588850;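 active = at least 50% inhibition at 5 µM, scaled per plate between neutral and stimulator controls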;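 also: PAF is a Pseudomonas aeruginosa culture filtrate used as stimulus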
# Mdm2 MdmX conf = confirmation of human Mdm2/MdmX interaction inhibitors. inhibition, % at 8 µM. Mdm2-MdmX binding, luminescent assay. AID 489028. shares compounds with Mdm2-MdmX inh. 10,000 tested, 55% active; in the data active = inhibition above about 40%
# Full FLuc ctr = full-length luciferase inhibition in Mdm2/MdmX counter-screen; shares compounds with Mdm2-MdmX inh; SaOS-2 full-length luciferase counterscreen, luminescence; inhibition, % at 8 µM; 6,200 tested, 77% active;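 active = mean inhibition at 8 µM reaching about 37%, which flags the compound as non-specific, limit read from the data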;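 also: p53-null SaOS-2 cells with luciferase driven by a doxycycline-inducible promoter; compound on cells about two nights before reading with doxycycline added after day one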
# Numbers stand for hits; – = inactive; · = no result given.
SMILES,HSP90 refold inh,KKLEB tox,Peg3 promoter,LGR2 antag,Mdm2-MdmX inh,CF NFkB block,Mdm2 MdmX conf,Full FLuc ctr
C=C[C@H](Cc1ccccc1)N(Cc1ccccc1)S(=O)(=O)N(Cc1ccccc1)[C@H](C=C)Cc1ccccc1,·,–,–,–,89.8,–,62.9,86.3
CC(C)COc1ccc(-c2nnc(-c3ccncc3)o2)cc1,–,–,–,·,–,–,·,·
O=C1C=C(c2ccccc2)C[C@H](c2cccs2)[C@H]1n1nnc([N+](=O)[O-])n1,–,–,–,–,71,–,57,60
CCCCN(c1ccc(C(=O)OC)cc1)S(=O)(=O)c1ccccc1,–,–,–,–,62,–,–,·
CCn1c(NC(=S)Nc2ccccc2)nc2ccccc21,–,–,–,·,–,–,·,·
CCCNC(=O)N1C[C@H](C)[C@H](OC)CN(C)C(=O)c2cc(NC(=O)C3CCC3)ccc2OC[C@@H]1C,·,·,·,–,·,·,·,·
COc1ccc(/C=C2\CCCC3C2=NN(C(=O)CSc2ncn[nH]2)C3c2ccc(OC)cc2)cc1 (stereo not drawn),–,–,–,–,–,–,·,·
O=C(Cn1ncc2c([nH]c3ccccc32)c1=O)NCCc1ccc(Cl)cc1,–,–,–,–,–,–,·,·
C/C=C/c1ccc([C@@H]2[C@H](CO)N(C(=O)CN(C)C)C23CN(C(=O)C2CCCCC2)C3)cc1,·,·,·,–,·,·,·,·
C=CC(=O)N=c1sc2ccccc2n1-c1ccccc1,–,–,97.7,–,82.3,56.8,80.3,37.1
Cn1ccc2cc(-c3ccc4ncnc(NCc5cccs5)c4c3)ccc21,·,–,–,·,63.9,–,57.1,–
C[C@H]1CN([C@@H](C)CO)S(=O)(=O)c2ccc(C3=CCCC3)cc2O[C@@H]1CN(C)S(=O)(=O)c1cn(C)cn1,·,·,·,–,·,·,·,·
COc1ccc(NC(=O)N(C)C[C@H]2Oc3ccc(NS(=O)(=O)c4ccc(F)cc4)cc3CC(=O)N([C@H](C)CO)C[C@@H]2C)cc1,·,·,·,–,·,·,·,·
CC(C)(C)NC(=O)CC1C[C@H](C(=O)N2CCCCC2)[C@@]2(CCc3ccccc3)c3[nH]c4ccccc4c3CCN2C1=O (stereo partly drawn),·,–,–,–,61.9,–,49.7,70.0
COc1ccccc1C1c2ccc3ccccc3c2Oc2ncn(CCN(C)C)c(=N)c21 (stereo not drawn),–,–,103.0,–,100.3,–,85.1,37.8
CCCn1c(NC(=O)c2cccc(S(=O)(=O)N3CCCC3)c2)nc2ccccc21,–,–,97.4,·,93.3,73.7,75.8,57.4
CCOc1ccccc1/C=N\Nc1cnn(Cc2ccccc2)c(=O)c1Cl,–,–,–,–,53.1,–,–,·
Cc1noc(C)c1NC(=O)Nc1ccc2c(c1)C(=O)N([C@H](C)CO)C[C@@H](C)[C@H](CN(C)Cc1ccc(C(=O)O)cc1)OCCCC[C@@H](C)O2,·,·,·,–,·,·,·,·
CC(=O)O[C@H]1[C@@H](O)[C@H](O)[C@H](Oc2c(O)c(C)c3c4c2[C@@H](C)CC[C@@H]4[C@@H](C)C[C@H]3C=C(C)C)O[C@H]1C,·,–,–,–,90,–,–,·
CCCN(CCC)c1ccc(/C=C/c2ccc3cc(OCC)ccc3n2)cc1,–,–,–,–,·,–,·,·
COc1cc(C#Cc2c(-c3cncn3C)n(C)c3ccc(-c4cnc(N5CCOCC5)nc4)cc23)cc(OC)c1,·,–,–,–,81,–,–,·
O=C1N[C@@H](Cc2ccccc2)COCc2cn(nn2)CC[C@@H]1Cc1ccccc1,·,·,·,–,·,·,·,·
COc1ccc(-c2c(-c3cc(OC)cc(OC)c3)n(C)c3ccc(-c4ccc(SC)cc4)cc23)cc1,·,–,–,–,–,–,·,·
O=C1C(=Cc2ccncc2)CCCc2ccccc21,·,–,–,–,·,–,·,·
COc1ccc(CC(=O)N(Cc2ccccc2)c2cccc(C)c2)cc1OC,–,–,–,–,–,–,·,·
COc1cc(/C=C/C(=O)/C=C(O)/C=C/c2ccc(O)c(OC)c2)ccc1O,·,–,–,–,65.8,–,–,·
COc1ccc(C2NCCc3c2[nH]c2ccccc32)cc1CSc1nc2ccccc2s1 (stereo not drawn),–,–,92,–,·,–,·,·
O=Nc1c(-c2ccccc2)cc2ccccn12,–,–,–,–,–,–,·,·

# Assay outcomes as filed in PubChem BioAssay.
